Counter-ions that a name gives are not always drawn. Whole data set: some 2,000 compounds, median “fractional viability relative to vehicle” near 0.91, cut for the lowest 2% near 0.045. The sample holds the lowest values, similar compounds and a random draw of the others, so the mix is not that of the screen.
Tested on: TYKNU
Test: fractional viability relative to vehicle; TYKNU is a high-grade serous ovarian cancer line; higher = less growth inhibition
Conditions: 72 h
Procedure, shortened: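 TYKNU control cells or lentiCRISPRv2 knockout derivatives were plated at 500 cells per well in duplicate into drug-stamped 384-well plates holding a ~2100-compound library at 2 or 10 μM. Culture was in RPMI 1640 with 10% FBS at 37 °C in 5% CO2, with 72 h of drug treatment. Viability was measured by Cell Titer Glo luminescence, and the averaged duplicate treatment wells were normalised to duplicate control wells at the same plate position.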

[1] = 2uM, genotype: DNM1L knockout (sgDNM1L #1)
[2] = 2uM, genotype: sgCTRLA1 (non-targeting control)
[3] = 10uM, genotype: DNM1L knockout (sgDNM1L #1)
[4] = 10uM, genotype: sgCTRLA1 (non-targeting control)

Row | SMILES | fractional viability [1] | fractional viability [2] | fractional viability [3] | fractional viability [4]
1 | CCCCc1nc2cc(/C=C/C(=O)NO)ccc2n1CCN(CC)CC [Pracinostat (SB939)] | 0.146 | 0.22 | 0.0823 | 0.0879
2 | O=C1NC(=O)/C(=C/c2ccc3nccc(-c4ccncc4)c3c2)S1 | 0.556 | 0.7 | 0.21 | 0.219
3 | CCCCCCCCCCCCCCCC[N+](C)(C)C [Cetrimonium Bromide (CTAB)] | 0.311 | 0.295 | 0.0593 | 0.0171
4 | CCCCCCCCCCCC[N+](C)(C)CCOc1ccccc1 [Domiphen Bromide] | 0.558 | 0.882 | 0.0673 | 0.0826
5 | CCCCCCCCCCCCCCCCO [1-Hexadecanol] | 0.833 | 1.09 | 0.879 | 1.1
6 | COc1ccc(-n2c(SCCCN3C(=O)c4cccc5cccc(c45)C3=O)nnc2-c2ccncc2)cc1 | 0.722 | 0.945 | 0.895 | 0.738
7 | Nc1nccc(Oc2ccc(NC(=O)c3c[nH]cc(-c4ccc(F)cc4)c3=O)cc2F)c1Cl | 1.09 | 1.05 | 0.598 | 0.808
8 | CC1(C)CCC2=C(O1)c1ccccc1C(=O)C2=O [Beta-Lapachone] | 0.128 | 0.0912 | 0.0219 | 0.023
9 | CC1=CC(=O)c2ccccc2C1=O [Menadione] | 0.872 | 1.1 | 0.952 | 0.951
10 | N#C/C(=C(/N)Sc1ccc(N)cc1)c1ccccc1C(F)(F)F | 0.881 | 0.905 | 0.626 | 0.785
11 | OC[C@H]1O[C@@H](c2ccc(Cl)c(Cc3ccc(O[C@H]4CCOC4)cc3)c2)[C@H](O)[C@@H](O)[C@@H]1O | 0.8 | 1.06 | 0.788 | 0.819
12 | Oc1cc2c(cc1O)[C@@H]1c3ccc(O)c(O)c3OC[C@]1(O)C2 [Hematoxylin] | 0.878 | 1.11 | 0.861 | 0.977
13 | CCOC(=O)[C@H](CCc1ccccc1)N[C@H]1CS[C@H](c2cccs2)CN(CC(=O)O)C1=O [Temocapril HCl] | 0.889 | 1.23 | 0.83 | 1.04
14 | CC(C)c1cc(-c2n[nH]c(=O)n2-c2ccc3c(ccn3C)c2)c(O)cc1O [Ganetespib (STA-9090)] | 0.299 | 0.204 | 0.248 | 0.206
15 | Cc1[nH]c(/C=C2\C(=O)Nc3ccc(S(=O)(=O)N(C)c4cccc(Cl)c4)cc32)c(C)c1C(=O)N1CCN(C)CC1 | 1.02 | 0.999 | 0.152 | 0.189
16 | Cc1[nH]c(/C=C2\C(=O)Nc3ccc(S(=O)(=O)Cc4c(Cl)cccc4Cl)cc32)c(C)c1C(=O)N1CCC[C@@H]1CN1CCCC1 | 0.317 | 0.279 | 0.0474 | 0.0167
17 | CN(C)S(=O)(=O)c1ccc2c(c1)/C(=C/c1cc3c([nH]1)CCCC3)C(=O)N2 | 0.562 | 0.815 | 0.234 | 0.264
